These results are taken from PubChem BioAssay.

Experiment [1] deals with Human papillomavirus type 1a protein E7 (residues 44-93). Kind of experiment: HPV1a E7 fragment binders on microarrays, primary screen, biochemical, small-molecule microarray, residues 44-93, 635 nm fluorescence (AID 1108).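 Also: E7 fragment applied at 1 µg/mL in TBST for 1 h at 4 C; score combines spot fluorescence with its signal to noise ratio.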 The note with it: small-molecule microarray binding, fluorescence 635 nm; higher = more signal.
Experiment [2] is described as follows: modulators of HCV replicon luciferase signal, primary screen, HCV replication inhibitor project, Huh7 cells, luciferase reporter (AID 1109).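 Also: huh7 hepatoma cells harbouring a luciferase neomycin HCV replicon reporter; luciferase luminescence as measure of HCV replicon replication; test concentration not given here.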 The note with it: 48 h, higher = more signal. On the technique in general: In antiviral work, replicon cells carry a viral genome segment that copies itself.
Experiment [3] addresses Left-right determination factor 2 (Homo sapiens) (UniProt O00292). Kind of experiment: LEFTY2 binders on small-molecule microarrays, primary screen, biochemical, small-molecule microarray, 635 nm fluorescence scan (AID 1110). The note with it: LEFTY2 binding, higher = more signal.
Experiment [4] concerns the target Calmodulin-1 (Homo sapiens) (UniProt P0DP23). Kind of experiment: CALM1 binders on microarrays, EGTA buffer, profiling panel, biochemical, small-molecule microarray, Cy5-labelled CALM1 (AID 1111).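 Also: labelled calmodulin applied in Tris saline Tween buffer holding calcium plus EGTA and DTT.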 To be noted: Cy5-CALM1 binding fluorescence, higher = more signal.
For experiment [5] the target is unchanged. Kind of experiment: calcium-bound CALM1 binders on microarrays, profiling panel, artefact control for SMM control-protein annotation, biochemical, small-molecule microarray, Cy5-labelled CALM1, plus calcium (AID 1112).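 Also: score merges spot fluorescence with signal to noise from triplicate slides.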 To be noted: Cy5-CALM1 binding fluorescence, higher = more signal.
Experiment [6] is described as follows: small-molecule microarray binders of probe aWnt5a, primary screen, biochemical, biotinylated probe, 635/667 nm fluorescence (AID 1113).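 Also: score merges 667 nm fluorescence intensity with signal-to-noise per printed feature.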 To be noted: higher = more signal.
Experiment [7] is described as follows: small-molecule microarray binders of probe aShh, primary screen, biochemical, biotinylated probe, 635/667 nm fluorescence (AID 1114).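 Also: probe is biotin-labelled aShh protein from a stem cell growth factor screen; measures binding of labelled protein to compounds printed on the slide; score merges feature fluorescence at 667 nm with signal-to-noise.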 To be noted: higher = more signal.
Experiment [8] is described as follows: small-molecule microarray binders of probe aNog, primary screen, biochemical, biotinylated probe, 635/667 nm fluorescence (AID 1115).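 Also: probe is biotinylated aNog protein used at 0.15 µg/mL for 1 h at 4 C; z-score combines 667 nm fluorescence of each spot with its signal to noise.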 To be noted: higher = more signal.
Experiment [9] has as its target Torsin-1A-interacting protein 1 (Homo sapiens) (UniProt Q5JTV8). Kind of experiment: LAP1 binders from COS7 cell lysate, primary screen, small-molecule microarray, 635/667 nm fluorescence (AID 1116). To be noted: COS7-hLAP1 lysate binding, 635 nm fluorescence, higher = more signal.
Experiment [10] concerns the target Alpha-bungarotoxin (Bungarus multicinctus) (UniProt P60615). Kind of experiment: alpha-bungarotoxin binders on microarray, profiling panel, artefact control for SMM control protein annotation, biochemical, small-molecule microarray, Alexa647 label, 635/667 nm fluorescence (AID 1117). To be noted: alpha-BTX-A647 binding fluorescence, higher = more signal.

Chain of Alpha-bungarotoxin (Bungarus multicinctus) (P60615 whole entry, looked up): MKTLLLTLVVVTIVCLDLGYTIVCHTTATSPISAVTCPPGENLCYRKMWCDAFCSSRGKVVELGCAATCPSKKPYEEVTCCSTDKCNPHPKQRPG
Chain of Left-right determination factor 2 (Homo sapiens) (O00292 whole entry, looked up): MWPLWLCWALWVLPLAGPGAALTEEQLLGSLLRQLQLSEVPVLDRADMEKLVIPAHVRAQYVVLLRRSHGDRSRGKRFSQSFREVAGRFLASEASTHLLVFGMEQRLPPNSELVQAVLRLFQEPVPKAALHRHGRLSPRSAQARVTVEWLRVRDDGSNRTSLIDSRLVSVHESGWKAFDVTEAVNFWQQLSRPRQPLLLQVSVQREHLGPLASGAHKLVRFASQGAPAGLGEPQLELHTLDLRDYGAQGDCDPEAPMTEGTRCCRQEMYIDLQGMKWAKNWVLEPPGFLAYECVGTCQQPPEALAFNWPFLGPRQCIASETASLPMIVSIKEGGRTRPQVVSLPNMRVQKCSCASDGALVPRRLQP
Chain of Torsin-1A-interacting protein 1 (Homo sapiens) (Q5JTV8 whole entry, looked up): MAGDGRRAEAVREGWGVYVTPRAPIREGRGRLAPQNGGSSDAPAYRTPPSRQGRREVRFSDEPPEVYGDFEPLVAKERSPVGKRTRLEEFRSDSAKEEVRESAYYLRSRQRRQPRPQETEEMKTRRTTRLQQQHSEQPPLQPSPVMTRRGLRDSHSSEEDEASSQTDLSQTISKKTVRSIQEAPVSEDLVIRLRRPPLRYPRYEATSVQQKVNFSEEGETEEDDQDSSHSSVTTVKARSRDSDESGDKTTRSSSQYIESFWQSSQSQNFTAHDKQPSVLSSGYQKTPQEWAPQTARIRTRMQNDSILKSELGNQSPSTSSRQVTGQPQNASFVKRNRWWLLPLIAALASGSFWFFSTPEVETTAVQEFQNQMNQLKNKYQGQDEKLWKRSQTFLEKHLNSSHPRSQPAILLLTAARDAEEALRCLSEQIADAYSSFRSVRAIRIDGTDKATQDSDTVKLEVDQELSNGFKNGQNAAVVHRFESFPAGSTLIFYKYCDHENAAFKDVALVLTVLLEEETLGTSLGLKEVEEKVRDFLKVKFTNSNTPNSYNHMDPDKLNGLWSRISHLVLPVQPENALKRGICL

Regarding `COc1ccc([Si](C)(C)[C@H]2[C@H](CCO)O[C@@]3(C(=O)N(Cc4ccccc4)c4ccc(N5C(=O)COc6ccccc65)cc43)[C@@H]2C)cc1`, the composite z-score in [1] is -1.13; in experiment [3], 0.206; in experiment [4], 1.44; in [5] it was 1.12; in experiment [6], -0.136; in experiment [7], 0.108. Also, the composite z-score was -0.487 in experiment [8], 0.216 in experiment [9] and 0.662 in experiment [10]. The molecule also showed a z-score in experiment [2] of -4.64.

As to `C=CCNC(=O)[C@@H]1[C@H]2C(=O)O[C@H](c3ccccc3)[C@H](c3ccccc3)N2[C@H](c2ccccc2OCCO)[C@@]12C(=O)N(C(=O)OCCOC)c1ccc(C#CCC(C(=O)OC)C(=O)OC)cc12`, the composite z-score in experiment [1] stood at 1.12; in experiment [3], 1.47; in [4] it was 2.23; in experiment [5], 1.01; in experiment [6], 0.826; in experiment [7] it was 2.18. The composite z-score was 2.79 in [8], 2.74 in experiment [9] and 3.06 in experiment [10]. In experiment [2], this molecule returned a z-score of -2.59.

Turning to `COCCOC(=O)N1C(=O)[C@@]2(c3cc(C#CC4(O)CCCCCC4)ccc31)[C@H](c1ccc(O)cc1)N1[C@H](c3ccccc3)[C@H](c3ccccc3)OC(=O)[C@H]1[C@@H]2C(=O)N1CCc2cc(OC)c(OC)cc2C1`, the composite z-score was -0.213 in experiment [1]; -1.24 in [3]; -0.548 in experiment [4]; -0.179 in experiment [5]; -0.145 in experiment [6]; 0.0756 in experiment [7]. Moreover, the values for the composite z-score in experiment [8], in experiment [9] and in [10] were -0.321, 0.282 and -0.678, respectively. In experiment [2], this molecule came in with a z-score of -0.302.

As for `NC(=O)[C@]1(Cc2ccccc2)N=C(c2ccc(OCCCO)cc2)O[C@@H]1c1ccccc1`, the composite z-score in [1] is 1.33; in experiment [3] it was -1.02; in experiment [4], 1.35; in experiment [5], 0.744; in experiment [6], -0.0398; in [7], 0.409. Moreover, the results for the composite z-score in [8], in experiment [9] and in [10] were 1.42, 1.51 and 1.23, respectively. This molecule also gave a z-score in experiment [2] of -0.772.

On to `O=C1O[C@@H](c2ccccc2)[C@@H](c2ccccc2)N2[C@@H](c3ccccc3OCCO)[C@]3(C(=O)Nc4ccc(C#CC5(O)CCCCCC5)cc43)[C@@H](C(=O)NC[C@H](O)c3ccccc3)[C@H]12`, for which the composite z-score in experiment [1] is 1.41; in experiment [3], -0.24; in [4] it was 0.819; in experiment [5] it was 0.923; in experiment [6], 0.0912; in experiment [7], 0.681. Further, the composite z-score was 1.86 in [8], 0.0197 in experiment [9] and 0.728 in experiment [10]. For the same molecule, the z-score in [2] was -3.23.

For `COc1ccc([Si](C)(C)[C@@H]2[C@@H](CCO)O[C@]3(C(=O)N(Cc4cccc(N5CCCCC5=O)c4)c4ccccc43)[C@H]2C)cc1`, the composite z-score in experiment [1] is 1.34; in experiment [3], 0.34; in experiment [4], 1.08; in experiment [5], 0.415; in [6], -0.0165; in experiment [7] it was -0.0626. Besides, the composite z-score in experiment [8] was found to be 0; in [9], 0.702; in experiment [10], 0.836. Also, the z-score in experiment [2] was -5.14.

Regarding `C=C(CCCC)/C(=C/C[C@@H](OC(=O)c1ccncc1)c1ccc(CO)o1)c1cc(C(=O)OC)ccc1OC`, the composite z-score in experiment [1] was 0.277; in [3], 1.02; in experiment [4], 1.19; in [5], -0.759; in [6] it was -0.0445; in experiment [7], -0.0011. For the same molecule, the composite z-score in [8] was -0.216; in experiment [9], 0.774; in experiment [10] it was 1.59. Further, the z-score in experiment [2] was -1.73.

Take `O=C1C2C=CC(C(O)c3ccccn3)N(Nc3ccccc3F)C2C(=O)N1c1ccccc1` (stereo not given): the composite z-score was 0.642 in [1]; 0.0355 in [3]; -0.116 in experiment [4]; -0.332 in experiment [5]; -0.0685 in experiment [6]; 0.0278 in experiment [7]. Besides, the composite z-score in experiment [8] is -0.216; in experiment [9] it was 0.0065; in [10], 0.231. This molecule also yielded a z-score in [2] of 0.426.

In the case of `COCCOC(=O)N1C(=O)[C@@]2(c3cc(C#Cc4ccc(OC)cc4)ccc31)[C@H](c1ccc(O)cc1)N1[C@H](c3ccccc3)[C@H](c3ccccc3)OC(=O)[C@H]1[C@@H]2C(=O)N1CCN(c2ncccn2)CC1`, the composite z-score in experiment [1] is 1.37; in experiment [3] it was 0.224; in experiment [4], 0.966; in experiment [5] it was 0.361; in experiment [6], -0.0846; in experiment [7] it was -0.441. Moreover, the composite z-score in [8] was -0.124; in [9] it was 0.596; in experiment [10] it was 0.829. The molecule further came in with a z-score in experiment [2] of -1.05.

`CC(C)(C)OC(=O)CC[C@@]1(C(=O)N2CCOCC2)N=C(c2ccc(OCCCO)cc2)O[C@@H]1c1ccccc1N=[N+]=[N-]`: the composite z-score in experiment [1] was determined as 1.48; in experiment [3] it was 0.395; in experiment [4] it was 1.56; in experiment [5], 0.642; in experiment [6], 0.115; in [7] it was 0.558. For the same molecule, the results for the composite z-score in experiment [8], in experiment [9] and in experiment [10] were 0.45, 1.6 and 2.41, respectively. This molecule yielded a z-score in experiment [2] of 0.623.

In the case of `CN(C)CCCC[C@@H]1NC(=O)[C@@H]2C[C@H](C(=O)NCCCCCCN)[C@H](c3ccc(O)cc3)N2C1=O`, the composite z-score in experiment [1] was found to be 1.42; in [3], 0.984; in experiment [4], 0.98; in [5], 1.02; in experiment [6] it was 0.178; in [7], 0.584. For the same molecule, the composite z-score in experiment [8] is -0.172; in [9], 1.7; in experiment [10] it was 0.629. The molecule also gave a z-score in experiment [2] of -0.379.

With `Cc1ccc(N2C(=O)c3ccccc3[C@@H](C(=O)NCC(C)C)[C@@H]2c2ccc(CO)cc2)nc1`, the composite z-score in [1] was -0.369; in experiment [3], -1.31; in experiment [4] it was -0.617; in [5], -0.259; in experiment [6], -0.176; in experiment [7], -0.0709. The figures for the composite z-score in [8], in experiment [9] and in experiment [10] were -0.518, 0.219 and -0.688, respectively. Also, the z-score in [2] is -0.216.
